High-throughput results: PubChem BioAssay, National Center for Advancing Translational Sciences (NCATS)
This is a sample that favours compounds with a hit; in the whole collection about 19% have one here.
DT40 TDP1 CPT: qHTS for Inhibitors of human tyrosyl-DNA phosphodiesterase 1 (TDP1): qHTS in cells in presence of CPT; AID 686979, 2013; chicken DT40 Tdp1-/-;hTDP1 cells + 20 nM CPT, ATP luminescence, 48 h; 420,000 compounds, 12% hits; Potency, µM (series often up to 46.2 µM), for inactives: top-dose activity change, negative = growth inhibition, usual class: inhibitors; note: potency is the fitted concentration of half-maximal effect; nearly all actives have a fitted effect of over 55% in size
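Chicken DT40 Tdp1-/- cells complemented with human TDP1, 400 cells/well, exposed to compounds plus 20 nM camptothecin for at least 48 h at 37 C; viability read as ATP content by CellTiter-Glo luminescence.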
HT1080 IDH1KD tx: qHTS for induction of synthetic lethality in tumor cells producing 2HG: qHTS for the HT-1080-IDH1KD cell line. 360,000 compounds, 2% hits. HT-1080 IDH1 knockdown viability, ATP luminescence, 48 h. Potency, µM (doses to about 46.1 µM), without a hit: at the top dose activity, negative = toxicity, hits mostly cytotoxic;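 note: potency is the fitted concentration of half-maximal effect; 0% = DMSO wells and -100% = cell-free medium wells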
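% activity derives from luminescence (CellTiter-Glo), normalised to DMSO and no-cell wells. HT-1080-IDH1KD cells, 750/well, had 48 h compound exposure at 37 °C.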
DT40 TDP1 no CPT: qHTS for Inhibitors of human tyrosyl-DNA phosphodiesterase 1 (TDP1): qHTS in cells in absence of CPT; 420,000 compounds, 15% hits; Potency, µM (top dose mostly 46.2 µM), without a hit: at the top dose activity change, negative = growth inhibition, hits mostly inhibitors; DT40 Tdp1-/- hTDP1 cells, no CPT, ATP luminescence, 48 h; note: potency is the fitted concentration of half-maximal effect; nearly all actives have a fitted effect of over 55% in size
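A cellular qHTS used chicken DT40 cells lacking endogenous Tdp1 but carrying stably transfected human TDP1. Compounds were applied without camptothecin, and cell growth kinetics were judged by ATP-dependent luminescence after ≥48 hr.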
HT1080NT lethal: qHTS for induction of synthetic lethality in tumor cells producing 2HG: qHTS for the HT-1080-NT fibrosarcoma cell line. HT-1080-NT fibrosarcoma viability, CellTiter-Glo ATP luminescence, 48 h. Potency, µM (highest dose often 46.1 µM), for inactives: at the top dose activity, negative = less viability, hits mostly cytotoxic. 360,000 compounds, 1.6% hits. AID 686970, 2013;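 note: NT is the 2HG producing partner of a matched IDH1 knockdown line; potency is the fitted concentration of half-maximal effect; 0% = DMSO-treated cells and -100% = media-only wells without cells; nearly all actives have a fitted effect of over 55% in size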
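Viability of the 2HG-overproducing fibrosarcoma line after 48 hours of compound exposure at 37 degrees C was determined by luminescence with CellTiter-Glo, and concentration-effect curves were then fitted and categorized.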
IL-1B inflam inh: qHTS for Inhibitors of Inflammasome Signaling: IL-1-beta AlphaLISA Primary Screen; THP-1 LPS/ATP IL-1B secretion, AlphaLISA, 16 h; active compounds read low; activity change, % at 57.5 µM; 360,000 compounds, 4.7% hits; AID 743279, 2014; in the data active = activity change below about -50%; inconclusive = mostly about -30% to -49%
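Secreted IL-1B measured by AlphaLISA bead assay after 16 h compound exposure of THP-1 cells; compounds (final up to 57.5 uM) added 1 h before LPS (250 ng/mL) and ATP (1.25 mM) stimulation; lower signal means less secretion.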
ELG1 DNA repair: qHTS screen for small molecules that inhibit ELG1-dependent DNA repair in human embryonic kidney (HEK293T) cells expressing luciferase-tagged ELG1; AID 504467, 2011; HEK293T ELG1-luciferase reporter, luminescence, 16 h; DNA damage induced by 5-fluorouridine; 330,000 compounds, 2.3% hits; Potency, µM (top dose mostly 46.1 µM), inactives show top-dose activity change, negative = inhibition, actives largely listed as inhibitors; note: potency is the fitted concentration of half-maximal effect; nearly all actives have a fitted effect of over 55% in size
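Step one: seed 2,000 cells per well. Step two: pin-transfer compound or DMSO alongside 5-fluorouridine. Step three: incubate 16 hr, 37 °C, 5% CO2. Step four: add ONE-Glo, wait 30 min, read luminescence.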
* hit, by the source's call; ? = inconclusive; . = no result given; [ ] = remark or other dose. Unless noted, calls come from the whole dose curve; as a rule, active = well fitted curve in the direction sought with a large enough effect; inconclusive = small, poorly fitted or top-dose-only effect, or another doubt; inactive = no such curve, though single readings can be large; an effect the other way counts as inactive or inconclusive. Unless noted, % is set by controls: 0 for no effect and ±100 for the full control effect.

SMILES | DT40 TDP1 CPT | HT1080 IDH1KD tx | DT40 TDP1 no CPT | HT1080NT lethal | IL-1B inflam inh | ELG1 DNA repair
Cn1c(SCc2ccccc2F)nnc1-c1ccccn1 | -18% | 12% | ? | 24% | -3 | ?
COc1cccc(CC2(CO)CCCN(Cc3ccc(CN4CCCCC4)s3)C2)c1 (stereo not drawn) | 21µM* | -9% | ? | -21% | -11 | 5%
COc1ccc(NC(=O)CSCC(=O)Nc2cc(Cl)ccc2N2CCCC2)cc1 | -1% | -1% | -25% | -8% | 24 | ?
O=C(CN(Cc1ccco1)C(=O)c1ccc(F)cc1)Nc1ccccc1Br | 0% | -12% | -28% | 18% | -23 | 0%
COc1ccc(NC(=O)C2CCCN2C(=O)OCc2ccccc2)cc1 (stereo not drawn) | -10% | 5% | -2% | 28% | -8 | -4%
COc1ccc(N2CCN(C(=O)c3ccc(CSc4ccccc4)cc3)CC2)cc1 | -8% | 0% | -26% | -5% | 8 | 0%
Cc1ccc(S(=O)(=O)N2CCCCC2C(=O)O)s1 (stereo not drawn) | -5% | 4% | -14% | 3% | 5 | 7%
O=S(=O)(c1ccc(SCCOc2ccc(Cl)cc2)nc1)N1CCCC1 | ? | -13% | ? | -2%[9.24 µM] | ? | ?
COc1ccccc1N1CCN(S(=O)(=O)CCNC(=O)CCc2ccccc2)CC1 | ? | 3% | 16µM* | -3% | 22 | .
COC(=O)Cn1c(C(=O)N(C)C)cc2c1C[C@H]1CN(C(=O)c3ccccc3)[C@@](Cc3ccc(F)cc3)(C(=O)OC)[C@@H]21 | ? | -14% | ? | 4% | 26 | .
O=C(N/N=C/c1ccc(-c2cccc([N+](=O)[O-])c2)o1)c1ccc([N+](=O)[O-])cc1 | ? | -11% | 16µM* | -4% | -51* | ?
CCC(C)(C)n1nnnc1C(c1ccc2ncccc2c1)N1CCCCCC1 (stereo not drawn) | 11µM* | 17% | ? | 11% | -5 | 10%
COc1cccc(-n2ccn(CC(=O)c3ccc(F)cc3)c(=O)c2=O)c1 | -1% | . | 13% | . | . | .
COc1ccc(C(=O)Oc2c(Sc3ccc(C)cc3)c(C)nn2C(C)(C)C)cc1OC | ? | . | 21µM* | . | . | .
Cc1cccc(C)c1NC(=O)c1ccc2sc([C@@H]3O[C@H](CO)[C@H](O)[C@H](O)[C@H]3O)nc2c1 | -11% | 25% | 5% | 18% | -20 | .
O=C(Nc1ccccc1)Nc1ccc(C(=O)N2CCCC2)cc1 | 21µM* | 12µM* | 12µM* | ? | ? | ?
Oc1cc2c(cc1C(c1ccc(Cl)c(Cl)c1)N1CCCC1)OCO2 (stereo not drawn) | ? | ? | 23µM* | ? | -99* | -11%
CC(C)c1cnc2c(c1SCC(=O)c1ccccc1)c(=O)n(C)c(=O)n2C | ? | . | 13µM* | . | . | .
CCN(CC)CCC=C(c1cccs1)c1cccs1 | ? | -16% | 23µM* | -14% | -24 | .
c1ccc(Nc2nc(-c3cccs3)cs2)nc1 | ? | -22% | ? | -26% | -13 | ?
O=C(O)c1ccc(S(=O)(=O)c2ccccc2C(=O)O)c([N+](=O)[O-])c1 | 13% | 24% | -8% | 22% | -3 | 5%
COc1ccccc1/C=C/C(=O)OCC(=O)NC1CC1 | 8% | 1% | -7% | 9% | 27 | 19%
COc1ccc(Cc2c(-c3ccccc3)nc3c4ccccc4ccn23)c(C)c1 | ? | ? | 15µM* | -25% | -12 | .
COc1ccc(C2C(C(N)=O)=C(C)Nc3nc(CCCO)nn32)cc1OC (stereo not drawn) | ? | -2% | -17% | 2% | 19 | 5%
Cc1ccc(C)c(Cn2c3ccccc3c3cnn(CC(=O)NCCCN4CCOCC4)c(=O)c32)c1 | ? | ? | ? | ? | -55* | 2%
SMILES | DT40 TDP1 CPT | HT1080 IDH1KD tx | DT40 TDP1 no CPT | HT1080NT lethal | IL-1B inflam inh | ELG1 DNA repair
O=C1CSC(=S)N1Nc1ccccc1 | -14% | 5.8µM* | -14% | ? | -13 | .
Cc1ccc(OCc2ccc(C#N)cc2)c(C(=O)c2cc(C#N)c(=O)n(C3CC3)c2)c1 | -13% | 5% | -14% | -3% | 9 | 17%
CC(=O)c1ccc(NC(=O)C(C)OC(=O)C2CCN(c3ccc(C(F)(F)F)cn3)CC2)cc1 (stereo not drawn) | -26% | 0% | ? | -4% | 10 | -23%
CCNC(=O)c1ccc2nc(-c3ccccc3)c(-c3ccccc3)nc2c1 | 11µM* | . | 11µM* | . | . | .
CCOc1ccc(N(CC(=O)Nc2ccccc2OC)S(C)(=O)=O)cc1 | ? | ? | ? | -19% | 8 | -31%
CC1CCCN(c2ccc3nncn3n2)C1 (stereo not drawn) | -13% | 9% | 2% | 0% | 10 | 2%
COc1ccc(C2=NOC(Cn3nc(-c4ccccc4)cc3C(=O)NCc3ccccc3OC)C2)cc1 (stereo not drawn) | 12µM* | 9% | 10µM* | 1% | -23 | ?
Cc1ccc(Nc2nc(-c3ccc(O)c(O)c3)cs2)nc1 | 1µM* | 23µM* | 1.3µM* | ? | -77* | ?
O=C1/C(=C/c2cccnc2)SC(=S)N1C1CCS(=O)(=O)C1 (stereo not drawn) | 10µM* | 18µM* | 9.2µM* | -24% | -93* | ?
CN(CC(=O)Nc1cccc(F)c1)C(=O)c1ccc(S(=O)(=O)N2CCCC2)cc1 | -2% | 1% | -14% | -2% | 4 | 6%
Cc1ccc(Cl)cc1NC(=O)CC1Sc2ccccc2NC1=O (stereo not drawn) | -9% | . | 4% | . | . | .
CCOc1ccc(NC(=O)c2cc3ccccc3cc2O)cc1 | ? | 2% | ? | 6% | -18 | ?
COc1ccc(CCNC(=O)c2cn(C)c3ccc(S(=O)(=O)N(C)C)cc3c2=O)cc1OC | -5% | . | ? | . | . | .
CN(Cc1ccco1)c1ncncc1-c1cccnc1 | -9% | . | -4% | . | . | .
